Test results as given in PubChem BioAssay (NCATS).
Records with an inconclusive call do not appear. A call without a number means that no potency is given here. Activity calls are given as the source filed them. Calls come from the whole dose curve; as a rule, active = well fitted curve in the direction sought with a large enough effect; inconclusive = small, poorly fitted or top-dose-only effect, or another doubt; inactive = no such curve, though single readings can be large; an effect the other way counts as inactive or inconclusive.

What was measured:
[1] = molecular target: Cellular tumor antigen p53 (Homo sapiens) (UniProt P04637); experiment: Primary qHTS for small molecule compounds that upregulate eGFP-tagged delta133p53alpha (in N-terminal) cells. (AID 2060322); details: NCI-H358 eGFP-delta133p53alpha fluorescence, 24 h; activation: active compounds read high; note: series mostly up to about 56 µM; nearly all actives have a fitted effect of over 75% in size
Cellular tumor antigen p53 (Homo sapiens), sequence (P04637 whole entry, looked up): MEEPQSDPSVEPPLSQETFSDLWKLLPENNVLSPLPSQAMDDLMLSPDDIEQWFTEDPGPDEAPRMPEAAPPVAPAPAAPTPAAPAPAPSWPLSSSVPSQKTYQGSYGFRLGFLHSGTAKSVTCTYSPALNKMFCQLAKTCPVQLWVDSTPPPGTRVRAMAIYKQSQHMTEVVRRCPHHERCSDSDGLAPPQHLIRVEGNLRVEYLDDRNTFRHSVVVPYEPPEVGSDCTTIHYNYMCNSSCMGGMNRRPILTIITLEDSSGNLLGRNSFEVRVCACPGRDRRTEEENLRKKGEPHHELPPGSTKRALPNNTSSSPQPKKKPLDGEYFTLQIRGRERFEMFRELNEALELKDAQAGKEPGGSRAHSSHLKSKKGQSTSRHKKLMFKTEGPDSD
Method in brief: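 NCI-H358 cells pre-induced 24 h with 10 ng/ml doxycycline to express N-terminal eGFP-delta133p53alpha, then dosed 24 h at 37C without doxycycline; fixed, Hoechst-stained, GFP intensity by laser scanning cytometry, normalized to DMSO (0%) and 57.5 uM 5-azacytidine (100%).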

[2] = BET inhibitor-based combinations targeting novel dependencies in MECOM-rearranged (r) AML: SET-2 cell line (AID 2202231); details: SET-2 AML cells viability, CellTiter-Glo luminescence, 48 h; viability: active compounds read low, concentration not given here; note: nearly all actives have a fitted effect of over 35% in size; note: potency is the fitted concentration of half-maximal effect
Method in brief: (§1)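 500 cells/well; 11-pt dose curve; 48 h, standard incubator; CellTiter-Glo luminescence after 15 min RT; DMSO/empty-well normalization; AUC plus Z-AUC (mean-centered within each line).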

[3] = BET inhibitor-based combinations targeting novel dependencies in MECOM-rearranged (r) AML: OCI-AML3 cell line (AID 2202232); details: Potency: OCI-AML3 viability; note: nearly all actives have a fitted effect of over 35% in size; note: potency is the fitted concentration of half-maximal effect
Method in brief: as §1

[4] = BET inhibitor-based combinations targeting novel dependencies in MECOM-rearranged (r) AML: MV-4-11 cell line (AID 2202233); note: nearly all actives have a fitted effect of over 45% in size; note: potency is the fitted concentration of half-maximal effect
Method in brief: (§2)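 Cells were plated at 500 per well and exposed to each drug across an 11-point dose range for 48 hr at standard incubator conditions. Viability was read by CellTiter-Glo luminescence, and activity was expressed as AUC and per-cell-line Z-transformed AUC.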

[5] = BET inhibitor-based combinations targeting novel dependencies in MECOM-rearranged (r) AML: HNT-34 cell line (AID 2202234); note: nearly all actives have a fitted effect of over 35% in size; note: potency is the fitted concentration of half-maximal effect
Method in brief: as §2

[6] = BET inhibitor-based combinations targeting novel dependencies in MECOM-rearranged (r) AML: UCSD-AML1 cell line (AID 2202235); note: nearly all actives have a fitted effect of over 40% in size; note: potency is the fitted concentration of half-maximal effect
Method in brief: as §2

[7] = BET inhibitor-based combinations targeting novel dependencies in MECOM-rearranged (r) AML: AML-191 cell line (AID 2202236; note: nearly all actives have a fitted effect of over 35% in size; note: potency is the fitted concentration of half-maximal effect)
Method in brief: as §1

[8] = BET inhibitor-based combinations targeting novel dependencies in MECOM-rearranged (r) AML: AML-194 cell line (AID 2202237; note: nearly all actives have a fitted effect of over 40% in size; note: potency is the fitted concentration of half-maximal effect)
Method in brief: as §1

Structure (SMILES): CNC[C@H](O)[C@@H](O)[C@H](O)[C@H](O)CO
- activation [1]: -10% (inactive)
- viability [2]: 121% (inactive)
- Potency [3]: inactive
- Potency [4]: inactive
- Potency [5]: inactive
- Potency [6]: inactive
- Potency [7]: inactive
- Potency [8]: inactive

Structure (SMILES): COc1cc(OC2CCN(C)CC2)ccc1Nc1ncc2c(n1)n(C1CCCC1)c(=O)n2C
- activation [1]: 2.88% (inactive)
- Potency [2]: 4.68 µM (active)
- Potency [3]: 13.2 µM (active)
- Potency [4]: 3.32 µM (active)
- Potency [5]: 13.2 µM (active)
- Potency [6]: 14.8 µM (active)
- Potency [7]: 18.6 µM (active)
- Potency [8]: 16.6 µM (active)

Structure (SMILES): Nc1ncnc2c1nc(Cl)n2[C@@H]1O[C@H](CO)[C@@H](O)[C@@H]1O
- activation [1]: -2.08% (inactive)
- Potency [2]: 11.8 µM (active)
- Potency [3]: 13.2 µM (active)
- Potency [4]: 5.25 µM (active)
- Potency [5]: 2.95 µM (active)
- Potency [6]: 5.9 µM (active)
- Potency [7]: 3.72 µM (active)
- Potency [8]: 2.63 µM (active)

Structure (SMILES): Cn1cnc(=N)c2[nH]cnc21
- activation [1]: 10.7% (inactive)
- viability [2]: 111% (inactive)
- Potency [3]: inactive
- Potency [4]: inactive
- Potency [5]: inactive
- Potency [6]: inactive
- Potency [7]: inactive
- Potency [8]: inactive

Structure (SMILES): Nc1cccc2c1C(=O)N(C1CCC(=O)NC1=O)C2=O (stereo unspecified)
- activation [1]: 28.8% (inactive)
- viability [2]: 112% (inactive)
- Potency [3]: inactive
- Potency [4]: 0.0013 µM (active)
- Potency [5]: inactive
- Potency [6]: inactive
- Potency [7]: inactive
- Potency [8]: inactive

Structure (SMILES): CCN1CCN(C(=O)N[C@@H](C(=O)N[C@@H]2C(=O)N3C(C(=O)O)=C(CSc4nnnn4C)CS[C@H]23)c2ccc(O)cc2)C(=O)C1=O
- activation [1]: -7.34% (inactive)
- viability [2]: 99.4% (inactive)
- Potency [3]: inactive
- Potency [4]: inactive
- Potency [5]: inactive
- Potency [6]: inactive
- Potency [7]: inactive
- Potency [8]: inactive

Structure (SMILES): Cc1noc(-c2ccc(CSCCC(=O)O)cc2)c1NC(=O)OC(C)c1ccccc1Cl (stereo unspecified)
- activation [1]: -1.99% (inactive)
- viability [2]: 114% (inactive)
- Potency [3]: inactive
- Potency [4]: inactive
- Potency [5]: inactive
- Potency [6]: inactive
- Potency [7]: inactive
- Potency [8]: inactive
